Consider 22 compounds from PubChem BioAssay (Tox21).

Assay [1] is described as follows: A CellTox Green Cytotoxicity Assay to monitor cytotoxicity in HEK293 cells - 32 hour (AID 1224881). Note: nearly all actives have a fitted effect of over 40% in size. Note: potency is the fitted concentration of half-maximal effect. Put shortly:
(§1)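 Cytotoxicity was tracked continuously in HEK293 cells by a DNA-binding dye excluded from viable cells. Compounds were transferred in DMSO 5 h after seeding; fluorescence was recorded at intervals up to 40 h.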

A short description of assay [2]: A CellTox Green Cytotoxicity Assay to monitor cytotoxicity in HepG2 cells - 0 hour (AID 1224882). Note: nearly all actives have a fitted effect of over 35% in size. Note: potency is the fitted concentration of half-maximal effect. An outline of the steps: (§2)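 Real-time, homogeneous cytotoxicity readout: dead-cell DNA staining by CellTox Green in HepG2 monolayers, fluorescence measured at timed intervals up to 40 h of continuous compound exposure.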
A short description of assay [3]: A CellTox Green Cytotoxicity Assay to monitor cytotoxicity in HEK293 cells - 8 hour (AID 1224884). Note: nearly all actives have a fitted effect of over 35% in size. Note: potency is the fitted concentration of half-maximal effect. Put shortly: as §1
The nature of assay [4]: qHTS RealTime-Glo MT Cell Viability Assay in HepG2 cells - 16 hour (AID 1224885). Note: nearly all actives have a fitted effect of over 50% in size. Note: potency is the fitted concentration of half-maximal effect. An outline of the steps:
(§3)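 Real-time, nonlytic viability: 600 HepG2 cells/well mixed with NanoLuc enzyme plus prosubstrate; 5 h settle, compound (DMSO) added by pintool; luminescence monitored over 40 h at 37 C.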

Assay [5] is described as follows: qHTS RealTime-Glo MT Cell Viability Assay in HEK293 cells - 8 hour (AID 1224887). For activity change, negative = cytotoxicity: top concentration of the series differs between compounds. Note: nearly all actives have a fitted effect of over 50% in size. Note: potency is the fitted concentration of half-maximal effect. Put shortly:
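Nonlytic bioluminescent viability monitoring. HEK293 at 600 cells/well with reagent; 5 h settle; compound transfer by pintool; plates held at 37 C and read at set time points.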
A general note: Quantitative high-throughput screening tests each substance at several concentrations.

Assay [6] can be described thus: A CellTox Green Cytotoxicity Assay to monitor cytotoxicity in HEK293 cells - 16 hour (AID 1224888). Note: nearly all actives have a fitted effect of over 35% in size. Note: potency is the fitted concentration of half-maximal effect. Put shortly:
as §1

A short description of assay [7]: qHTS RealTime-Glo MT Cell Viability Assay in HepG2 cells - 0 hour (AID 1224889). Note: nearly all actives have a fitted effect of over 50% in size. Put shortly:
as §3

Assay [8] can be described thus: A CellTox Green Cytotoxicity Assay to monitor cytotoxicity in HepG2 cells - 8 hour (AID 1224890). Note: nearly all actives have a fitted effect of over 45% in size. Note: potency is the fitted concentration of half-maximal effect. Put shortly:
as §2

Assay [9] can be described thus: qHTS RealTime-Glo MT Cell Viability Assay in HEK293 cells - 24 hour (AID 1224886). For activity change, negative = cytotoxicity: top concentration of the series differs between compounds. Note: nearly all actives have a fitted effect of over 50% in size. Note: potency is the fitted concentration of half-maximal effect. Put shortly: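 Cells + reagent dispensed (600 cells/well, HEK293) → 5 h at 37 C/5% CO2 → 23 nL compound in DMSO pinned → 40 h at 37 C → luminescence read at 0, 8, 16, 24, 32, 40 h.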
Assay [10] can be described thus: A CellTox Green Cytotoxicity Assay to monitor cytotoxicity in HepG2 cells - 32 hour (AID 1224883). Note: nearly all actives have a fitted effect of over 50% in size. An outline of the steps:
as §2

Several values for one entry are separate records, joined by “and”; a condition that tells them apart may be missing. Equal values may be shown once. Records with an inconclusive call do not appear. Some compounds were tested as several samples or in several runs, with calls that do not always agree. Activity calls are given as the source filed them. Calls come from the whole dose curve; as a rule, active = well fitted curve in the direction sought with a large enough effect in the repeat runs; inconclusive = weak or mixed curves; inactive = no such curve, though single readings can be large; an effect the other way counts as inactive or inconclusive.
% is set by controls: 0 for no effect and ±100 for the full control effect.

As for `Cc1cnc(C2=NC(C)(C(C)C)C(=O)N2)c(C(=O)O)c1` (configuration not stated), the Potency entry in assay [1], in assay [2], in assay [3], in assay [4], in [5] and in assay [6] was “inactive” throughout. In assay [8], the Potency result was “inactive”. Also, the compound was called inactive in assay [7].

`CCCN(CCOc1c(Cl)cc(Cl)cc1Cl)C(=O)n1ccnc1`: the Potency result in assay [1], in assay [2], in assay [3], in [4], in [6] and in [8] was “inactive” each time. Moreover, the Potency in assay [9] is 22.3 µM (active) and 27.5 µM (active); in assay [5] it was 44.6 µM (active) and 27.5 µM (active).

Take `COc1ccccc1N1CCNCC1`: the Potency entry in assay [1], in [2], in assay [3], in assay [5], in assay [6] and in assay [8] was “inactive” each time. The compound was called inactive in [7].

`C[N+](C)(C)CCOC(=O)C(O)(c1ccccc1)c1ccccc1`: the Potency entry in [1], in assay [2], in assay [3], in assay [4], in assay [9] and in [5] was “inactive” each time. In addition, the Potency result in assay [6] and in assay [8] was “inactive” each time. In [7], the compound was called inactive.

In the case of `[Cl-].[Cl-].[Hg+2]`, the Potency in [1] is 21.8 µM (active) and 6.92 µM (active); in assay [3], “inactive and 15.5 µM (active)”; in assay [4] it was 48.8 µM (active) and 3.89 µM (active); in [5], 43.5 µM (active) and 3.47 µM (active); in assay [6], 38.7 µM (active) and 11 µM (active); in assay [8], 48.8 µM (active) and 4.9 µM (active). Further, the Potency result in assay [2] was “inactive”.

Turning to `Clc1ccccc1`, the Potency result in assay [1], in [2], in [3], in assay [4], in assay [9] and in assay [5] was “inactive” throughout. Moreover, the Potency result in assay [6] and in assay [8] was “inactive” throughout. Also, in [7], the outcome was inactive.

For `C=CCc1ccccc1O`, the Potency result in assay [1], in [2], in assay [3], in [4], in assay [9] and in assay [5] was “inactive” each time. For the same compound, the Potency entry in [6] and in assay [8] was “inactive” throughout. In addition, the result in [7] was inactive.

Turning to `CC(C)(C)c1ccc(CCOc2ncnc3ccccc23)cc1`, the Potency result in assay [1], in assay [2], in [3], in assay [9], in assay [5] and in assay [6] was “inactive” each time. The Potency result in [8] was “inactive”. For the same compound, the compound was called inactive in assay [7].

Take `C=CC(C)(CCC=C(C)C)OC(=O)c1ccccc1N` (configuration not stated): the Potency result in [1], in assay [2], in [3], in assay [4], in assay [9] and in assay [5] was “inactive” throughout. Further, the Potency result in assay [6] and in [8] was “inactive” in each case. Moreover, the call in [7] was inactive.

Regarding `CCCCCCCCCCCCN=C(N)N`, the cytotoxicity increase in [1] was 11.7% [at 2.72 µM] (inactive); in [3] it was 4.34% [at 2.72 µM] (inactive); in assay [8], -0.515% [at 2.72 µM] (inactive). In assay [2], the cytotoxicity is -4.6% [at 2.72 µM] (inactive). Also, the activity change, negative = cytotoxic in assay [4] is -5.38% [at 2.72 µM] (inactive). Also, the activity change in [6] was 7.85% [at 2.72 µM, stronger effect = higher value] (inactive). Further, the activity change, negative = cytotoxicity in assay [7] was 5.28% [at 2.72 µM] (inactive).

Consider `O=CC=O`, for which the Potency entry in assay [1], in assay [2], in [10], in assay [4], in assay [5] and in [6] was “inactive” each time. Also, in assay [8], the Potency result was “inactive”. In addition, the call in assay [7] was inactive.

For `COc1ccc(C(=O)c2c(C)n(CCN3CCOCC3)c3ccccc23)cc1`, the Potency entry in assay [1], in [3], in assay [5] and in assay [6] was “inactive” throughout. Besides, the values for the Potency in assay [2] and in assay [8] were 0.952 µM (active) and 1.07 µM (active), respectively. In assay [7], the call was inactive.

For `COc1cc(C[C@@H](C)N)c(OC)cc1Br`, the Potency result in [1], in assay [2], in assay [3], in [4], in [9] and in assay [5] was “inactive” each time. Moreover, the Potency result in assay [6] and in assay [8] was “inactive” throughout.

In the case of `CN(C)C(=O)Nc1cccc(OC(=O)NC(C)(C)C)c1`, the Potency entry in assay [1], in [2], in [10], in assay [4], in assay [9] and in assay [5] was “inactive” in each case. The Potency entry in assay [6] and in [8] was “inactive” each time.

Consider `CCCN(CCC)C(=O)Cc1c(-c2ccc(Cl)cc2)nc2ccc(Cl)cn12`, for which the Potency entry in assay [1], in assay [2], in [3], in assay [4], in assay [6] and in assay [8] was “inactive” throughout. Moreover, the Potency in assay [9] and in assay [5] was 5.35 µM (active) throughout. For the same compound, in assay [7], the result was inactive.

For `C1CS1`, the Potency entry in assay [1], in [2], in assay [3], in [4], in assay [9] and in [5] was “inactive” each time. Moreover, the Potency result in assay [6] and in assay [8] was “inactive” throughout. The outcome in assay [7] was inactive.

With `COc1cc(CC(C)N)c(OC)cc1Br` (configuration not stated), the Potency entry in assay [1], in assay [2], in assay [3], in [4], in [9] and in assay [5] was “inactive” each time. The Potency result in [6] and in assay [8] was “inactive” each time.

As to `C=CCc1ccc(OC(=O)Cc2ccccc2)c(OC)c1`, the Potency entry in assay [1], in [2], in assay [3], in assay [4], in assay [5] and in [6] was “inactive” each time. Further, in assay [8], the Potency entry is “inactive”. Moreover, in assay [7], the call was inactive.

For the compound `CCN(C(C)=O)c1cccc(-c2ccnc3c(C#N)cnn23)c1`, the Potency entry in assay [1], in assay [2], in assay [3], in assay [4], in [9] and in assay [5] was “inactive” throughout. Moreover, the Potency result in assay [6] and in [8] was “inactive” throughout. In addition, the result in assay [7] was inactive.

In the case of `O=[N+]([O-])O[C@H]1CO[C@H]2[C@@H]1OC[C@H]2O[N+](=O)[O-]`, the Potency result in assay [2], in assay [10], in assay [3], in [4], in [9] and in assay [5] was “inactive” each time. Besides, the Potency result in [6] and in [8] was “inactive” each time. Besides, in assay [7], the compound was classed as inactive.

Turning to `CCC(C)(C)c1ccc(O)c(C(C)(C)CC)c1`, the Potency is 48.5 µM (active) and 13.8 µM (active) in assay [1]; 48.5 µM (active) and inactive in assay [3]; 43.2 µM (active) in assay [9]; 24.3 µM (active) in [5]. For the same compound, the result in assay [7] was inactive.

As for `CC(C)CCCCCCCOC(=O)c1ccccc1C(=O)OCCCCCCCC(C)C`, the Potency result in assay [1], in assay [10], in [3], in assay [4], in [9] and in [5] was “inactive” throughout. The Potency result in assay [6] and in [8] was “inactive” each time.
